Bioassay records from PubChem.
Shown are actives, neighbours in structure and some others; about 12% of the full set was active somewhere.
ALDH1A1 inh: blocks purified human ALDH1A1 activity | AID 1030 | P00352 | hit rate 7.3% among 220,000 | Potency, µM (series often up to 75.3 µM), actives largely listed as inhibitors | Purified ALDH1A1, NADH fluorescence, propionaldehyde substrate; active = well fitted inhibition curve with a large enough effect, not every such curve was filed as active; inconclusive = small, poorly fitted or top-dose-only effect, or another doubt; inactive = no such curve, though single readings can be large or run the other way
Target sequence (P00352 whole entry, looked up): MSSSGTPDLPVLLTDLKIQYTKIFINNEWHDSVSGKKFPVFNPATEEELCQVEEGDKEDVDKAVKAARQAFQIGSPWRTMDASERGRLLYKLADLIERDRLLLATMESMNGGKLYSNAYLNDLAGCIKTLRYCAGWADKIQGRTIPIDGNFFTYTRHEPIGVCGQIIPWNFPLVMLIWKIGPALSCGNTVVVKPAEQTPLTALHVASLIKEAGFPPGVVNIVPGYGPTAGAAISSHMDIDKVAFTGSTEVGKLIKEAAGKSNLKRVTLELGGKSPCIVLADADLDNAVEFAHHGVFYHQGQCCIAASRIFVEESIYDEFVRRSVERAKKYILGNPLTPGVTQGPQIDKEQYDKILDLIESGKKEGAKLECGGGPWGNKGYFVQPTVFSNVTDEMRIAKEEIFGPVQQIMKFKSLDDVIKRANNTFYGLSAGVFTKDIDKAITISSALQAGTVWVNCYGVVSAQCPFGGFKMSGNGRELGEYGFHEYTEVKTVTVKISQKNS
PLK1 PBD block: PLK1 (human) polo-box domain binding inhibition; P53350; AID 720504; Plk1 PBD binding of FITC phosphopeptide, fluorescence polarization; hit rate 2.8% among 360,000; Potency, µM, actives largely listed as inhibitors; note: series mostly up to about 57 µM; nearly all actives have a fitted effect of over 65% in size
Gal4-VP16 FLuc: Gal4-VP16 reporter inhibition counter-screen; Potency, µM (highest dose often 53.6 µM), hits mostly inhibitors; hit rate 3.5% among 310,000; Drosophila S2 Gal4-VP16 UAS-luciferase, luminescence, 20 h;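 note: Gal4-VP16 expression switched on by copper sulfate through the metallothionein promoter; nearly all actives have a fitted effect of over 50% in size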
Sfp inh: blocks B. subtilis Sfp PPTase activity. Q9F4F7. Biochemical Sfp PPTase activity, qHTS. Potency, µM, actives largely listed as inhibitors. hit rate 3.5% among 310,000. AID 1490;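 note: the enzyme is Sfp with the accession as filed and its product quenches rhodamine fluorescence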
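Fluorescence-quenching assay with 15 nM Sfp, 5 uM rhodamine-CoA and 12.5 uM BHQ-2-labelled ybbR peptide in pH 7.6 Hepes/MgCl2 buffer. Enzyme was pre-incubated with compound for 15 min at room temperature. Rate was taken from the 30-min fluorescence change (525/598 nm).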
RORgamma inh: inhibitors of mouse ROR gamma transcriptional activity; Potency, µM (series often up to 53.6 µM), usual class: inhibitors; hit rate 5.4% among 310,000; Drosophila S2 Gal4-RORgamma UAS-luciferase reporter, 20 h; note: nearly all actives have a fitted effect of over 60% in size
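Using a luciferase readout, inhibitors were identified by reduced reporter activity in Drosophila cells coexpressing a copper-inducible Gal4–ROR gamma fusion and UAS-driven Photinus luciferase, incubated 20 hr after 700 uM copper sulfate.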
Large screens that a line does not name were inactive; ! = a repeat was not active. Unless noted, calls come from the whole dose curve; as a rule, active = well fitted curve in the direction sought with a large enough effect; inconclusive = small, poorly fitted or top-dose-only effect, or another doubt; inactive = no such curve, though single readings can be large; an effect the other way counts as inactive or inconclusive.

CCCCCn1c(Sc2ccccc2)nc2c1c(=O)[nH]c(=O)n2C	ALDH1A1 inh inconclusive, PLK1 PBD block 30µM
CC[C@@H](CO)NC(=O)[C@@H]1C=C2c3cccc4[nH]cc(c34)C[C@H]2N(C)C1	ALDH1A1 inh 3.55µM, Sfp inh 44.7µM
O=C(CSc1ccccn1)Nc1cccc2ccccc12	ALDH1A1 inh inconclusive, PLK1 PBD block 21.2µM
COc1ccc(CC(=O)Nc2ccc3c(C(F)(F)F)cc(=O)oc3c2)cc1OC	ALDH1A1 inh 7.9µM
Cc1onc(-c2c(Cl)cccc2Cl)c1C(=O)Nc1ccc2c(C(F)(F)F)cc(=O)oc2c1	none (no result: ALDH1A1 inh)
CCCC1=C(C(=O)OCC)C2(C(=O)Nc3ccccc32)C(C#N)=C(N)O1 (stereo not drawn)	ALDH1A1 inh 11.2µM, Gal4-VP16 FLuc inconclusive
Clc1nc(Cl)nc(Cl)n1	ALDH1A1 inh 2.24µM (no result: PLK1 PBD block, Sfp inh)
Cn1cc(C(=O)OCC(=O)Nc2ccccc2)c2ccccc21	none (no result: ALDH1A1 inh, Gal4-VP16 FLuc, Sfp inh, RORgamma inh)
CCCCNC(=O)/C(C#N)=c1\s/c(=C\c2ccccc2OC(F)F)c(=O)n1CCCOC	ALDH1A1 inh inconclusive
O=C(O)C1CN(CP(=O)(O)O)CCN1 (stereo not drawn)	none (no result: PLK1 PBD block)
CCC(C)N1C(=O)/C(=C\c2ccc(N3CCCCCC3)cc2)C(=O)NC1=S (stereo not drawn)	ALDH1A1 inh 0.13µM, PLK1 PBD block inconclusive, Sfp inh inconclusive
C=C1C(=O)O[C@H]2[C@H]1[C@H](OC(=O)CC(=O)O[C@@H]1C[C@@H](C)[C@@H]3C=CC(=O)[C@@]3(C)[C@H]3OC(=O)C(=C)[C@H]13)C[C@@H](C)[C@H]1C=CC(=O)[C@]12C	PLK1 PBD block inconclusive, Gal4-VP16 FLuc 7.08µM, RORgamma inh 7.08µM (no result: ALDH1A1 inh)
O=c1[nH]c(=S)n(C2CC2)c(O)c1C=Nc1ccc2c(c1)OCO2	Sfp inh 56µM (no result: ALDH1A1 inh)
Cn1c(O)c(C=NC2CCN(Cc3ccccc3)CC2)c(=O)n(C)c1=O	none
CN1C[C@H](C(=O)N[C@@]2(C)O[C@@]3(O)[C@H]4CCCN4C(=O)[C@@H](Cc4ccccc4)N3C2=O)C=C2c3cccc4[nH]cc(c34)C[C@@H]21	none (no result: PLK1 PBD block, Gal4-VP16 FLuc, Sfp inh, RORgamma inh)
O=c1[nH]c(=O)n(C2CCCCC2)c(O)c1C1NCCc2ccccc21 (stereo not drawn)	ALDH1A1 inh inconclusive, Sfp inh 35µM
C=C1C(=O)O[C@H]2C[C@@H](C)[C@@H]3C=CC(=O)[C@@]3(C)C[C@H]12	Gal4-VP16 FLuc 10µM, RORgamma inh 6.31µM (no result: ALDH1A1 inh)
COC(=O)[C@H]1C(=O)c2ccccc2O[C@@](C(=O)OC)(c2ccccc2)[C@@H]1c1ccccc1	none (no result: PLK1 PBD block)
CCOc1ccc(C2CC(c3c(O)n(C)c(=O)n(C)c3=O)=NN2)cc1 (stereo not drawn)	Gal4-VP16 FLuc inconclusive, RORgamma inh inconclusive (no result: ALDH1A1 inh)
CSc1ccc(CN2CCN(Cc3ccccc3Cl)CC2)cc1	Sfp inh 22µM
CN(C(=O)Cc1ccc(Cl)c(Cl)c1)[C@H](CN1CCCC1)c1cccc(N=C=S)c1	ALDH1A1 inh inconclusive, Gal4-VP16 FLuc inconclusive, Sfp inh 50µM, RORgamma inh 32µM (no result: PLK1 PBD block)
O=C(Nc1ccc(Cl)c(Cl)c1)c1ccco1	Gal4-VP16 FLuc inconclusive, RORgamma inh inconclusive (no result: ALDH1A1 inh)
O=C(Nc1cccc(C(F)(F)F)c1)OC1CN2CCC1CC2 (stereo not drawn)	none (no result: ALDH1A1 inh)
O=C(N/N=C/c1c(O)n(C2CC2)c(=S)[nH]c1=O)c1ccccc1O	Gal4-VP16 FLuc 7.1µM, RORgamma inh 5.6µM
CCC(CO)NC(=O)C1C=C2c3cccc4[nH]cc(c34)CC2N(C)C1 (stereo not drawn)	ALDH1A1 inh inconclusive
CN(C(=O)Cc1ccc(Cl)c(Cl)c1)C(CN1CCCC1)c1cccc(N=C=S)c1 (stereo not drawn)	ALDH1A1 inh inconclusive, Sfp inh 45µM (no result: PLK1 PBD block, Gal4-VP16 FLuc, RORgamma inh)
COc1ccc(CN2CCN(Cc3ccccc3F)CC2)cc1	Sfp inh 79µM (no result: ALDH1A1 inh)
C=C1C(=O)O[C@@H]2C[C@@H](C)[C@@H]3C=CC(=O)[C@@]3(C)[C@@H](OC(=O)CC(=O)O[C@H]3[C@@H]4C(=C)C(=O)O[C@@H]4C[C@@H](C)[C@@H]4C=CC(=O)[C@]43C)[C@H]12	PLK1 PBD block inconclusive, Gal4-VP16 FLuc 0.631µM, Sfp inh 22.4µM, RORgamma inh 1.12µM (no result: ALDH1A1 inh)
Cn1cc(C(=O)Cc2ccccc2)c2ccccc21	PLK1 PBD block 26.7µM
